CtBP-E1A blk: qHTS Assay for Inhibitors of the CtBP/E1A Interaction. CtBP / adenovirus E1A interaction (AlphaScreen). AlphaScreen GST-E1A/His-CtBP binding, 1536-well; stronger effect = lower value. activity change, % (no concentration beside the values). 340,000 compounds, 0.49% hits. AID 651724, 2012
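GST-E1A and His-tagged CtBP (125 nM each as 5X stock) were preincubated with pin-transferred compound for 2 h at 37 °C in the dark, then glutathione donor and nickel acceptor beads were added for 1 h before AlphaScreen reading.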
Akt phos inh: HTS Assay for Inhibitors of Akt Phophorylation: Primary Screen; Neuro2A IGF-stimulated pAkt S473 HTRF, 20 min; stronger effect = lower value; activity change, % for hits at 50 µM; 360,000 compounds, 0.32% hits; in the data active means activity change below about -80%; inconclusive means mostly about -51% to -80%
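Neuro2A cells (4,500/well, DMEM with 0.5% FBS) were treated with compound at a single 50 µM final concentration, stimulated with 6 nM IGF for 20 min at 37 °C, and lysed. Phospho-Akt Ser473 was read by HTRF as 665/615 ratio ×10^4.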
CCT modulator: High-Throughput Screening for Modulators of Cytosolic Chaperonin Activity | purified chaperonin ATPase assay, HTRF ADP detection, 30 min | activity change, % (no concentration beside the values), hits read low | 360,000 compounds, 0.3% hits | AID 651819, 2012; in the data active means activity change below about -30%
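ATPase activity: ADP formed was measured by HTRF Transcreener (665/615 nm ratio) after 30 min at 37 deg C with 10 uM ATP. Compounds screened at one 76 uM concentration against 40 or 20 nM TRiC in Tris pH 7.4/KCl/MgCl2/DTT buffer.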
Six1-Eya2 blk: qHTS Assay for Inhibitors of the Six1/Eya2 Interaction | Homeobox protein SIX1 (Homo sapiens) + Protein phosphatase EYA2 (Homo sapiens), … | AlphaScreen GST-Six1/His-Eya2 binding, biochemical; stronger effect = lower value | activity change, % (concentration not given with the values) | 360,000 compounds, 0.56% hits
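GST-Six1 + His-Eya2 (5X stock: 250/500 nM); Tris pH 8.0, 300 mM NaCl, 0.05% BSA, 0.02% Tween 20; GSH donor/Ni acceptor beads; 1 h 37 °C dark; AlphaScreen readout.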
Active calls of the source: *; i = inactive; ? = inconclusive; . = no result shown. This is a sample that favours compounds with a hit; in the whole collection about 1.3% have one here. Unless noted, no stated cut-off is given here; in the data, active means activity change below about -65%; inconclusive means mostly about -30% to -63%; inactive means weaker than that. On the % scale 0 is the no-effect control and ±100 the full control effect.

SMILES | CtBP-E1A blk | Akt phos inh | CCT modulator | Six1-Eya2 blk
CCC(=O)NC(c1ccccc1OC)c1ccc2cccnc2c1O (stereo not given) | ? | i | -4 | -88*
CCCCN(C(=O)c1cc(CN2C(=O)c3ccccc3C2=O)ccc1OC)c1c(N)n(CC(C)C)c(=O)[nH]c1=O | -3 | i | -84* | 11
CN(C1=C(N2CCOCC2)C(=O)c2ccccc2C1=O)c1ccccc1 | ? | i | 2 | -82*
C=CCN1C=C/C(=C\C=C(C#N)C#N)c2ccccc21 | -79* | i | 2 | ?
COc1ccccc1NS(=O)(=O)c1cc(NC(=O)c2ccncc2)ccc1N1CCOCC1 | -24 | i | 1 | -21
O=c1c2ccccc2oc2ccc(-c3ccc4[nH]ccc4c3)cc12 | 5 | i | 2 | 12
O=C(NC1CCCCCC1)C1CCCN(c2ncccn2)C1 (stereo not given) | 1 | i | -2 | 1
Cc1nc2ccccc2c(=O)n1/N=C/c1cc(Br)ccc1O | -65* | i | 1 | ?
COc1cc(SC#N)ccc1N=Cc1c(C)[nH]n(-c2ccc(C)c(C)c2)c1=O | ? | i | 1 | -66*
COc1ccc(S(=O)(=O)Nc2ccccn2)cc1 | 10 | i | 0 | 5
Cc1nnc(NC(=O)c2ccc(F)c(S(=O)(=O)N3CCOCC3)c2)s1 | 3 | i | -1 | 2
COc1ccccc1C(=O)NCC(=O)N/N=C/c1cc(Br)ccc1OC(=O)/C=C\c1ccco1 | . | i | 2 | -74*
CC1CCN(S(=O)(=O)c2cc3c4c(c2)C(C)C(=O)N4CCC3)CC1 (stereo not given) | 0 | i | -2 | 2
COCCN(C(=O)COC(=O)Cc1coc2cc3c(cc12)CCC3)c1c(N)n(Cc2ccccc2)c(=O)[nH]c1=O | -11 | i | -3 | -19
O=C(NCc1ccncc1)C12CC3CC(CC(C3)C1)C2 | 1 | i | -84* | 7
CCCCNc1nc(=S)[nH]c2cc(OC)c(OC)cc12 | -93* | i | -3 | -91*
Cc1cccc(C)c1NC(=O)CSc1nc(C)c(CC(=O)c2ccc(Br)cc2)c(C)c1C#N | -1 | -102%* | 1 | -5
O=C(N/N=C(\c1ccccc1)c1cccnc1)c1cccc(F)c1 | -3 | i | -6 | -80*
Cc1ccc(S(=O)(=O)n2cccc2C)cc1 | 0 | i | -1 | 3
O=C(N/N=C/c1ccc(Cl)cc1Cl)c1ccncc1 | . | i | -6 | 5
Cn1cccc1-c1cc(C(=O)N/N=C/c2cc(Br)ccc2O)[nH]n1 | -87* | i | -2 | -83*
CC(=O)c1c(C)[nH]c(C(=O)NC2CCCCC2)c1C | 5 | i | -1 | -10
Cc1ccc2c3c(c(SCC(=O)Nc4nonc4C)nc2c1)CCCC3 | 3 | i | 1 | 5
CCCCNC(=S)Nc1ccc2[nH]c(=O)[nH]c2c1 | -67* | i | 0 | 6
O=C(O)c1ccc(C(=O)O)c(C(=O)c2ccc(NC(=O)c3ccccc3)cc2)c1 | 6 | i | 0 | 7
SMILES | CtBP-E1A blk | Akt phos inh | CCT modulator | Six1-Eya2 blk
CC(C)C[C@@H](CN)NC(=O)c1nc[nH]c1C(=O)N[C@@H](C)C(=O)CNC[C@H](C)NC(=O)c1nc[nH]c1C(=O)N[C@@H](CC(C)C)C(=O)O | -19 | i | 0 | -17
CCCc1cc(=O)n2[nH]c(C)c(-c3ccccc3)c2n1 | 1 | i | -57* | 0
CC(OC(=O)CNC(=O)c1ccc(Cl)c([N+](=O)[O-])c1)C(=O)NC1CCCCC1C (stereo not given) | 4 | i | -2 | -3
O=C(CNC(=O)c1ccccc1Br)N/N=C\c1cc([N+](=O)[O-])cc(Br)c1O | -73* | i | -3 | ?
CC(C)OC(=O)Nc1ccc(Oc2c(F)c(F)c(F)c(F)c2F)cc1 | 1 | i | -76* | 10
Cc1ccc(C)c(NC(=O)CSc2n[nH]c(-c3ccccn3)n2)c1 | -92* | i | 0 | -77*
CN(Cc1ccccc1)C(=O)C1(C)CCN1C(=O)Cc1ccc(Cl)cc1Cl (stereo not given) | 6 | i | -2 | 5
COc1ccccc1-c1ccc([C@@H]2C[C@H]3[C@H](CON3C)CN2C(=O)c2ccc(-c3ccccc3)cc2)cc1 | -21 | i | 1 | -13
O=C(CCc1ccccc1)NC(c1cccs1)c1cc(Cl)c2cccnc2c1O (stereo not given) | 24 | i | 0 | -2
C=CCN1C(=O)C(O)(CC(=O)c2ccccc2)c2ccccc21 (stereo not given) | 4 | -109%* | 1 | 0
COc1cc(CN2C[C@@H](CO)O[C@@H](n3cnc4c(NCc5ccc(F)cc5)ncnc43)C2)cc(OC)c1OC | 1 | i | 0 | -10
CCOc1ccccc1/C=N/Nc1ccnc(=O)[nH]1 | -16 | i | -1 | -6
Cc1cc(C)c(C#N)c(SCCS(=O)(=O)Cc2ccc(Cl)cc2)n1 | 14 | -91%* | -4 | 1
COc1cc2c(cc1OC)-c1cc(Nc3ccc(C(=O)O)cc3)nc(=O)n1CC2 | -14 | i | -5 | ?
CCOc1cc(S(=O)(=O)NCCc2ccc(OC)c(OC)c2)c(OCC)cc1-n1cnnn1 | 1 | i | -1 | 1
CCCOc1ccc(C(=O)N2CCN(Cc3ccc4c(c3)OCO4)CC2)cc1 | 3 | i | -1 | -12
CCCCc1ccc(-c2nn[nH]n2)nc1 | ? | i | -3 | -81*
COCCN1CCn2c(nc3cc(NC(=O)NC4CCCCC4)ccc32)C1 | -8 | i | 0 | -1
CC(=O)C1=C(C)OC(N)=C(C#N)C1c1cc2cccc(C)c2nc1Cl (stereo not given) | -4 | i | -2 | 0
N#CC(C#N)=Cc1ccc(OC(=O)c2ccccn2)cc1 | ? | i | 0 | -68*
O=C(Cc1ccc(Cl)c(Cl)c1)Nc1ccc(S(=O)(=O)Nc2ncccn2)cc1 | -17 | i | 1 | ?
COc1cccc(/C=N/Nc2ccnc(=O)[nH]2)c1O | -92* | i | 2 | -76*
CC(=O)N/N=C/c1cc(C(C)(C)C)cc(/C=N/NC(C)=O)c1O | -88* | i | 2 | -76*
Cc1cn([C@H]2C[C@H](O)[C@@H](/C=C/C(=O)N3CCN(Cc4ccc(F)cc4)CC3)O2)c(=O)[nH]c1=O | 8 | i | 1 | 1
O=C(Nc1nc(-c2ccc3ccccc3c2)cs1)C1CCN(S(=O)(=O)c2cccs2)CC1 | -19 | i | -51* | 0
SMILES | CtBP-E1A blk | Akt phos inh | CCT modulator | Six1-Eya2 blk
O=C(/C=C/c1ccc([N+](=O)[O-])cc1)OCC(=O)N1CCCC1 | -68* | i | -2 | 1
O=C(N/N=C/c1ccc(O)cc1O)c1ccncc1 | -91* | i | 0 | -93*
CN(CC(=O)Nc1ccc(F)cc1)C(=O)COC(=O)c1ccc(-c2ccccc2)cc1 | -3 | i | -31* | -6
COc1ccc(N2CCN(Cc3cc4c(cc3O)CCC4)CC2)cc1 | -65* | i | -2 | ?
O=C(Cn1c(=S)[nH]c2ccccc21)c1ccccc1 | 0 | i | -34* | -1
COc1ccc(C2=NS(=O)(=O)N(C)C(C(=O)N3CCC(C(N)=O)CC3)=C2)cc1 | -2 | i | -67* | 5

Screening results from PubChem BioAssay.
